A number with no mark means an inactive call. For some of these results: Results with a measured potency or affinity are listed apart. Active and inactive are the calls of the source. Unless noted, no rule for the calls is given here.

Assay [1] is described as follows: antimalarial activity against Dd2 strain (AID 2302;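 active = growth inhibition above 50% at the single 2 µM test dose, taken to imply half-maximal potency below 2 µM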;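 also: 0% = DMSO untreated growth and 100% = chloroquine plus artemisinin killed control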). The conditions noted are these: P. falciparum Dd2 in RBCs, LDH growth readout, 72 h; at 2 µM; stronger effect = higher value.
Assay [2] is described as follows: human hepatoma cell viability loss – ATP luminescence, cytotoxicity control for P. falciparum antimalarial project, primary screen (AID 2303;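 active = inhibition above 50%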;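 also: 0% = DMSO wells and 100% = digitonin-killed cells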). Conditions: HepG2 viability, 24-48 h, at 10 µM, stronger effect = higher value.
Assay [3] deals with L-lactate dehydrogenase (Plasmodium falciparum (isolate CDC / Honduras)) (UniProt Q27743). The experiment in a line: PfLDH activity inhibition – cell lysate, 3D7 strain, counter-screen for P. falciparum growth inhibition project (AID 2304).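 Also: 0% = vehicle and 100% = reference inhibitor.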 The conditions noted are these: P. falciparum 3D7 crude extract, LDH APAD/NBT absorbance; at 2 µM; stronger effect = higher value. Background: A counterscreen serves to expose hits that act by an unwanted route or on another target.

Assay [4] in a line: inhibition of 3D7 malaria parasite growth – strain 3D7 (AID 2306).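 Also: 0% = DMSO wells and 100% = chloroquine plus artemisinin control wells.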 Conditions: P. falciparum 3D7 erythrocytic growth, LDH absorbance, 72 h; at 2 µM; stronger effect = higher value.
The target in assay [5] is Calcium-dependent protein kinase 1 (Plasmodium falciparum (isolate 3D7)) (UniProt P62344). The experiment in a line: PfCDPK1 kinase inhibitors, biochemical, TCAMS library (AID 1159585; cut-off not given, nearly all actives have IC50 up to about 0.98 µM;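 also: inhibitors leave more ATP so luminescence rises with inhibition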). Conditions: recombinant PfCDPK1, Kinase-Glo ATP depletion luminescence.
Assay [6] concerns the target Plasmodium falciparum protein kinase 6 (PK6, PF3D7_1337100) (UniProt Q8IDW1). In words: PfPK6 kinase inhibitors, biochemical, TCAMS library (AID 1159586). Conditions: recombinant PfPK6, Kinase-Glo ATP depletion luminescence. For orientation: Kinase-Glo reads ATP consumption through a luciferase reaction.
For assay [7], the target named is Protein kinase 7 (PK7), Plasmodium falciparum 3D7 (PF3D7_0213400) (UniProt Q7YTF7). In words: inhibition of Plasmodium PK7 catalytic activity – biochemical, TCAMS antimalarial set, Kinase-Glo luminescence (AID 1159587). Conditions: recombinant PfPK7, Kinase-Glo ATP depletion luminescence.
Assay [8] has as its target Calcium-dependent protein kinase 4 (Plasmodium falciparum (isolate 3D7)) (UniProt Q8IBS5). The experiment in a line: PfCDPK4 kinase inhibitors, biochemical, TCAMS library (AID 1159588; cut-off not given, nearly all actives have IC50 up to about 0.91 µM). Conditions: recombinant PfCDPK4, Kinase-Glo ATP depletion luminescence.

Sequence of Calcium-dependent protein kinase 4 (Plasmodium falciparum (isolate 3D7)) (Q8IBS5 whole entry, looked up): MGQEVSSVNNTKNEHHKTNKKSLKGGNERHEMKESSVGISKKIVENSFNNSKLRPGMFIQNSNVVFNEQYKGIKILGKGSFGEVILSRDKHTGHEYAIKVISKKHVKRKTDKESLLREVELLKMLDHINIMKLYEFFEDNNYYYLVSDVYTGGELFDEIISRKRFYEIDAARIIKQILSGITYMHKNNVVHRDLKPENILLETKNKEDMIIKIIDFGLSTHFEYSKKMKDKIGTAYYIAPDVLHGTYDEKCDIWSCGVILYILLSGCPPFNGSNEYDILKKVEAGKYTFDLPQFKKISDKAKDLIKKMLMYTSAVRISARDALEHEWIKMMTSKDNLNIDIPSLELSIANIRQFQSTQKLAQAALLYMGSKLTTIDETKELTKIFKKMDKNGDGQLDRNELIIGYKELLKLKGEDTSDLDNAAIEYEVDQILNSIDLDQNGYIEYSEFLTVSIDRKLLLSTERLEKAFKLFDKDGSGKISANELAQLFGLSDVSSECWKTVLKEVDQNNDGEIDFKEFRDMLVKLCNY
Sequence of Plasmodium falciparum protein kinase 6 (PK6, PF3D7_1337100) (Q8IDW1 1-305): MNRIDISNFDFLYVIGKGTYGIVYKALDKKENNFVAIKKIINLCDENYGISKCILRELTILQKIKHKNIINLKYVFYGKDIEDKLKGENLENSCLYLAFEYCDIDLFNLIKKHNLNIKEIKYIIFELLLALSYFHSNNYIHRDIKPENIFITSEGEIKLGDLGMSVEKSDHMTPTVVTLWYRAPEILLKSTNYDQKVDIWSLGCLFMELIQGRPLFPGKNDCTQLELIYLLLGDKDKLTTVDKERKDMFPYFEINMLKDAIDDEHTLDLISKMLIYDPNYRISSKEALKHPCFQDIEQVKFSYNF
Sequence of L-lactate dehydrogenase (Plasmodium falciparum (isolate CDC / Honduras)) (Q27743 whole entry, looked up): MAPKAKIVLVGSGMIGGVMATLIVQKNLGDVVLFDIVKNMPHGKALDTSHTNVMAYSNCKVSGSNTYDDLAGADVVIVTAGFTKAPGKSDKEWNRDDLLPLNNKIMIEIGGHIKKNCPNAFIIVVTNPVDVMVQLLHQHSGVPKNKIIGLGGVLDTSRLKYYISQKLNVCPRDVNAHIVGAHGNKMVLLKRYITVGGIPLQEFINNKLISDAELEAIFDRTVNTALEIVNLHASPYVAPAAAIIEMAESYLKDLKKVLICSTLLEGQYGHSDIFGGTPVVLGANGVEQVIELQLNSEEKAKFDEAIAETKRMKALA
Sequence of Protein kinase 7 (PK7), Plasmodium falciparum 3D7 (PF3D7_0213400) (Q7YTF7 1-343): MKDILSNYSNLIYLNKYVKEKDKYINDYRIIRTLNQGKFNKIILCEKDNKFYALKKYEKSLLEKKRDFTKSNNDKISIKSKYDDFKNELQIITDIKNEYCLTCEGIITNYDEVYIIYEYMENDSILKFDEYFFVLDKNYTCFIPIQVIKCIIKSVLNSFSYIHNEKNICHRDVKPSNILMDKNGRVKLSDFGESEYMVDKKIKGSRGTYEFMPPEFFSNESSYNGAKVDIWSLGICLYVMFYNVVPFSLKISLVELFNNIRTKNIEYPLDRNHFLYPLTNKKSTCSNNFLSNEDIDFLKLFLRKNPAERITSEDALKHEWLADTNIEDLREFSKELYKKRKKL
Sequence of Calcium-dependent protein kinase 1 (Plasmodium falciparum (isolate 3D7)) (P62344 whole entry, looked up): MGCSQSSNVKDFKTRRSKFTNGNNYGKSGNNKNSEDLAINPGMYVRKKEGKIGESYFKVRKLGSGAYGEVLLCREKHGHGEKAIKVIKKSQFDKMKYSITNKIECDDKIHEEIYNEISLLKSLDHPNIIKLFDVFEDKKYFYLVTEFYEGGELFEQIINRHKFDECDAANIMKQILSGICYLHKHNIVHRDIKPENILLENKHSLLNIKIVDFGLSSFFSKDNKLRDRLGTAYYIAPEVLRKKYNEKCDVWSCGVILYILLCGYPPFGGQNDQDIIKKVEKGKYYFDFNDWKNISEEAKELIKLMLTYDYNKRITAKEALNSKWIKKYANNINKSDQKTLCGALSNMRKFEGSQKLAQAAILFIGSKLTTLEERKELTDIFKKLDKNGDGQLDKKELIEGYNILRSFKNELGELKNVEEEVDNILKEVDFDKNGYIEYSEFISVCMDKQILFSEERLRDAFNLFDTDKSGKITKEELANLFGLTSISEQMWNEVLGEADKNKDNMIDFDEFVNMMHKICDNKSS

As a reminder, the inhibition is the change of the read-out against control, counted positive when it falls. `CCOC(=O)c1ccc(NC(=O)Nc2ccc(Cn3ncc(N4CCCNCC4)c(Cl)c3=O)cc2)cc1`: the growth inhibition was 58% (active) in assay [1] and 88% (active) in assay [4]. Moreover, the inhibition in assay [2] and in assay [3] was 2% throughout. The result in assay [5], in assay [6], in assay [7] and in assay [8] was inactive.
As for `Cc1ccc(Nc2nc(C)cc(NC3CCN(C)CC3)n2)cc1`, the growth inhibition in assay [1] is 21%; in assay [4] it was 100% (active). The inhibition in assay [2] was 14%; in assay [3] it was 2%. In addition, the result in assay [5], in assay [6], in assay [7] and in assay [8] was inactive.
Regarding `Cc1cccc2c(CON3C(N)=NC(N)=NC3(C)C)cccc12`, the growth inhibition in assay [1] and in assay [4] was 94% (active) in each case. Moreover, the inhibition is 64% (active) in assay [2] and -1% in assay [3]. Moreover, the result in assay [5], in assay [6], in assay [7] and in assay [8] was inactive.
Consider `COc1ccc(CCc2ccc(-c3c(C)[nH]c(C)c(Cl)c3=O)cc2)cc1OC`, for which the values for the growth inhibition in assay [1] and in assay [4] were 97% (active) and 99% (active), respectively. Also, the results for the inhibition in assay [2] and in assay [3] were -5% and -7%, respectively. Moreover, the outcome in assay [5], in assay [6], in assay [7] and in assay [8] was inactive.
As for `N#Cc1ccc2nc(-c3cc(-c4cccc(F)c4)cnc3N)[nH]c2c1`, the growth inhibition in assay [1] is 93% (active); in assay [4], 100% (active). Further, the inhibition in assay [2] is 46%; in assay [3], 5%. Besides, the result in assay [5], in assay [6], in assay [7] and in assay [8] was inactive.
Turning to `Clc1cccc(C=NNc2nc(Nc3ccccc3)nc(Nc3ccccc3)n2)c1`, the growth inhibition in assay [1] is 15%; in assay [4] it was 92% (active). Also, the results for the inhibition in assay [2] and in assay [3] were -5% and -4%, respectively. The result in assay [5], in assay [6], in assay [7] and in assay [8] was inactive.
Regarding `Cc1nc2nc(N)nc(N)c2c(C)c1Cc1ccccc1Cl`, the values for the growth inhibition in assay [1] and in assay [4] were -2% and 93% (active), respectively. Also, the inhibition in assay [2] is 63% (active); in assay [3], -3%. The outcome in assay [5], in assay [6], in assay [7] and in assay [8] was inactive.
With `COc1ccc2ncc(F)c([C@H](O)CN3CCC(NCc4cc5c(cn4)OCCO5)CC3)c2c1`, the growth inhibition was 97% (active) in assay [1] and 101% (active) in assay [4]. The inhibition is 5% in assay [2] and 7% in assay [3]. The result in assay [5], in assay [6], in assay [7] and in assay [8] was inactive.
Take `Fc1cc(Cl)ccc1Nc1ccnc2cc(-c3scnc3CNCCN3CCOCC3)ccc12`: the growth inhibition in assay [1] is 84% (active); in assay [4], 99% (active). Besides, the inhibition is -7% in assay [2] and -2% in assay [3]. The result in assay [5], in assay [6], in assay [7] and in assay [8] was inactive.
Turning to `CCc1c[nH]c2c(N3CCCC3=O)cc(C(=O)N[C@@H](Cc3ccccc3)[C@H](O)CNC3CCCCC3)cc12`, the figures for the growth inhibition in assay [1] and in assay [4] were 98% (active) and 100% (active), respectively. The inhibition in assay [2] was 12%; in assay [3] it was -1%. The outcome in assay [5], in assay [6], in assay [7] and in assay [8] was inactive.
Turning to `CCNc1cc(C(=O)N[C@@H](Cc2ccccc2)[C@H](O)CNCc2cccc(-n3ccnc3)c2)cc(N2CCCC2=O)c1`, the results for the growth inhibition in assay [1] and in assay [4] were 96% (active) and 99% (active), respectively. The inhibition in assay [2] and in assay [3] was 1% in each case. The outcome in assay [5], in assay [6], in assay [7] and in assay [8] was inactive.
As for `COc1cc(-c2cnc(N)c(-c3nc4ccccc4[nH]3)c2)cc(OC)c1OC`, the growth inhibition was 57% (active) in assay [1] and 101% (active) in assay [4]. The values for the inhibition in assay [2] and in assay [3] were 59% (active) and 7%, respectively. In addition, the outcome in assay [5], in assay [6], in assay [7] and in assay [8] was inactive.
As to `Cc1[nH]c2ccccc2c1C(=O)C(C)Sc1nnc(-c2ccccc2F)o1` (stereo not given), the growth inhibition in assay [1] and in assay [4] was 99% (active) throughout. Also, the inhibition in assay [2] is 24%; in assay [3], -2%. Also, the result in assay [5], in assay [6], in assay [7] and in assay [8] was inactive.
On to `Cc1cc(NC(=O)c2ccc(-c3ccccc3)cc2)no1`, for which the growth inhibition in assay [1] is 57% (active); in assay [4] it was 83% (active). Also, the inhibition was 5% in assay [2] and 0% in assay [3]. The result in assay [5], in assay [6], in assay [7] and in assay [8] was inactive.
As for `Cn1nc2ccc3ccccc3c2nc1=N`, the values for the growth inhibition in assay [1] and in assay [4] were 85% (active) and 91% (active), respectively. In addition, the inhibition in assay [2] is 100% (active); in assay [3], -4%. In addition, the result in assay [5], in assay [6], in assay [7] and in assay [8] was inactive.
`O=C(Nc1ccc2c(c1)CCN2C1CCN(Cc2ccc(O)cc2)C1)c1ccco1` (stereo not given): the results for the growth inhibition in assay [1] and in assay [4] were 63% (active) and 97% (active), respectively. Moreover, the inhibition in assay [2] was 0%; in assay [3], -2%. The result in assay [5], in assay [6], in assay [7] and in assay [8] was inactive.
On to `CC(C)NCc1cccc(-c2ccc(NS(=O)(=O)c3cccc4cccnc34)cc2)c1`, for which the growth inhibition in assay [1] was 10%; in assay [4] it was 90% (active). Besides, the inhibition in assay [2] was 21%; in assay [3] it was 5%. Further, the outcome in assay [5], in assay [6], in assay [7] and in assay [8] was inactive.
Turning to `O=C(N[C@@H](Cc1ccccc1)C(=O)NCCN1CCCC1)c1ccc(O)c(-c2ccc(Cl)c(Cl)c2)c1`, the growth inhibition in assay [1] is 46%; in assay [4] it was 95% (active). For the same compound, the inhibition is 8% in assay [2] and -2% in assay [3]. Moreover, the result in assay [5], in assay [6], in assay [7] and in assay [8] was inactive.
With `COc1cc(C(C)C)ccc1N1CCN(CCCCNC(=O)c2ccc(NC(=O)c3ccc(Cl)cc3)cc2)CC1`, the growth inhibition in assay [1] was 81% (active); in assay [4], 98% (active). Besides, the inhibition in assay [2] is 25%; in assay [3] it was 3%. Moreover, the result in assay [5], in assay [6], in assay [7] and in assay [8] was inactive.
With `CN1CCCN(c2ccnc3cc4c(cc23)N(C(=O)c2ccccc2Cl)CC4)CC1`, the growth inhibition in assay [1] was 30%; in assay [4], 88% (active). Further, the results for the inhibition in assay [2] and in assay [3] were 4% and 3%, respectively. Moreover, the outcome in assay [5], in assay [6], in assay [7] and in assay [8] was inactive.
